Laboratory results: PubChem BioAssay (Tox21)
“And” between values parts separate entries of the source, which are not always exact repeats. Equal values may be shown once. Records with an inconclusive call do not appear. Where a call stands in place of a potency, no number is given. A structure can be active in one record and inactive in another. The source made the active and inactive calls. Calls follow the shape of the dose curve; as a rule, active = well fitted activation curve with a large enough effect in the signal ratio in the repeat runs (not every such curve was filed as active); inconclusive = weak or mixed curves, or effect the other way; inactive = no such curve, though single readings can be large or run the other way; the % refers to the signal ratio.

Assay: qHTS assay for small molecule agonists of the antioxidant response element (ARE) signaling pathway (AID 743202)
Conditions: HepG2 ARE-bla reporter, beta-lactamase FRET, 16 h; series mostly up to 73.3 µM; activation: at the top concentration
Text: U.S. Tox21 Program National Center for Advancing Translational Sciences [NCATS] NIH Chemical Genomics Center [NCGC] U.S. Environmental Protection Agency [EPA] National Institutes of Environmental Health Sciences [NIEHS] National Toxicology Program [NTP] U.S. Food and Drug Administration [FDA] Tox21 Assay Overview: Oxidative stress has been implicated in the pathogenesis of a variety of diseases ranging from cancer to neurodegeneration. The antioxidant response element (ARE) signaling pathway plays an important role in the amelioration of oxidative stress. The CellSensor ARE-bla HepG2 cell line (Invitrogen) can be used for analyzing the Nrf2/antioxidant response signaling pathway. Nrf2 (NF-E2-related factor 2) and Nrf1 are transcription factors that bind to AREs and activate these genes. The CellSensor ARE-bla Hep G2 cell line contains a beta-lactamase reporter gene under control of the Antioxidant Response Element (ARE) stably integrated into HepG2 cells. The activation of the report gene under culture conditions can be detected by fluorescence intensity. This cell line has been used to screen the Tox21 10K compound library to identify agonists that induce oxidative stress.
Tox21 Assay Protocol Summary: The ARE-bla cells were dispensed at 2,000 cells/5 ul/well in 1536-well black wall/clear bottom plates using a Multidrop dispenser. After the assay plates were incubated at a 37 C/5% CO2 incubator for 5 hours, 23 nL of compounds dissolved in DMSO, positive controls or DMSO only was transferred to the assay plate by a pin tool. The plates were incubated at 37 C for 16 hours. After 1 uL of LiveBLAzer B/G FRET substrate was added using a Flying Reagent Dispenser, the plates were incubated at room temperature for 2 hours, and fluorescence intensity was measured by an Envision plate reader.
Potency is read from the fitted curve at half-maximal effect.

**Q.** With `O=C(C1CCCCC1)N1CC(=O)N2CCc3ccccc3C2C1` (stereo not given) as the molecule, how does the “activation” value read?
**A.** Its value is -0.722% (inactive).

**Q.** For `CCCC(CCC)C(=O)O`, which Potency is on record?
**A.** The Potency was “inactive”.

**Q.** For `CC(C)(Oc1ccc(C2CC2(Cl)Cl)cc1)C(=O)O` (stereo not given), which Potency is on record?
**A.** The Potency was “inactive”.

**Q.** Which Potency does the source give for `NNC(=O)c1ccncc1` here?
**A.** Its Potency is “inactive”.

**Q.** For `Oc1ccc(/C=C/c2cc(O)cc(O)c2)cc1`, which Potency is on record?
**A.** Its Potency is 19.3 µM (active) and 18.8 µM (active).

**Q.** For `C1N2CN3CN1CN(C2)C3`, which Potency is on record?
**A.** The Potency was “inactive”.

**Q.** With `O=C(O)c1cc(N=Nc2ccc(S(=O)(=O)Nc3ccccn3)cc2)ccc1O` as the molecule, how does the Potency read?
**A.** Its Potency is “inactive”.

**Q.** For `CNC[C@H](O)c1cccc(O)c1`, which Potency is on record?
**A.** Its Potency is “inactive”.

**Q.** For `Cn1c(=O)c2[nH]cnc2n(C)c1=O`, which Potency is on record?
**A.** Its Potency is “inactive”.

**Q.** Which Potency does the source give for `O=NO` here?
**A.** The Potency was “inactive”.

**Q.** With `CC(=O)Nc1nnc(S(N)(=O)=O)s1` as the molecule, how does the Potency read?
**A.** Its Potency is “inactive”.

**Q.** For `Cc1ccccc1C(OCCN(C)C)c1ccccc1` (stereo not given), which “activation” value is on record?
**A.** Its value is -14.5% (inactive).

**Q.** Which Potency does the source give for `NC(N)=NC(=O)c1nc(Cl)c(N)nc1N` here?
**A.** The Potency was “inactive and 25.3 µM (active)”.

**Q.** For `OCCc1ccccc1`, which Potency is on record?
**A.** The Potency was “inactive”.

**Q.** With `O=C(c1ccccc1)C(O)c1ccccc1` (stereo not given) as the molecule, how does the Potency read?
**A.** The Potency was “inactive”.

**Q.** With `CC(C)[C@@H]1CC[C@@H](C)C[C@H]1O` as the molecule, how does the Potency read?
**A.** Its Potency is “inactive”.

**Q.** For `O=C(O)CCCCC(=O)O`, which Potency is on record?
**A.** The Potency was “inactive”.

**Q.** With `NC(=O)c1ccccc1O` as the molecule, how does the “activation” value read?
**A.** Its value is -7.95% (inactive).

**Q.** Which Potency does the source give for `Nc1ccc(S(=O)(=O)c2ccc(N)cc2)cc1` here?
**A.** Its Potency is “inactive”.

**Q.** With `O=C(O)CCC(=O)O` as the molecule, how does the Potency read?
**A.** Its Potency is “inactive”.

**Q.** Which Potency does the source give for `CCCNC(=O)NS(=O)(=O)c1ccc(Cl)cc1` here?
**A.** The Potency was “inactive”.

**Q.** Which Potency does the source give for `NC(N)=O` here?
**A.** The Potency was “inactive”.

**Q.** For `C/C=C/c1ccc(OC)cc1`, which Potency is on record?
**A.** The Potency was “inactive”.

**Q.** With `CCCCCCCCCCCCCCCC(=O)O` as the molecule, how does the Potency read?
**A.** Its Potency is “inactive”.

**Q.** For `CC(=O)OCC(COC(C)=O)OC(C)=O`, which Potency is on record?
**A.** The Potency was “inactive”.

**Q.** For `C[C@]12C=CC(=O)C=C1CC[C@@H]1[C@@H]2[C@@H](O)C[C@@]2(C)[C@H]1CC[C@]2(O)C(=O)CO`, which Potency is on record?
**A.** Its Potency is “inactive”.

**Q.** With `CC(O)CO` (stereo not given) as the molecule, how does the Potency read?
**A.** The Potency was “inactive”.

**Q.** Which Potency does the source give for `O=C(O)CCCCCCCC(=O)O` here?
**A.** Its Potency is “inactive”.

**Q.** With `O=c1cc[nH]c(=S)[nH]1` as the molecule, how does the Potency read?
**A.** The Potency was “inactive”.

**Q.** Which Potency does the source give for `Cc1cc(=O)n(-c2ccccc2)n1C` here?
**A.** The Potency was “inactive”.

**Q.** For `CCOc1ccc(NC(=O)CC(C)O)cc1` (stereo not given), which Potency is on record?
**A.** The Potency was “inactive”.

**Q.** With `CCCC(O)C(CC)CO` (stereo not given) as the molecule, how does the Potency read?
**A.** Its Potency is “inactive”.

**Q.** Which Potency does the source give for `NC(=O)NC1NC(=O)NC1=O` (stereo not given) here?
**A.** Its Potency is “inactive”.

**Q.** For `CC(O)C(=O)O` (stereo not given), which Potency is on record?
**A.** The Potency was “inactive”.

**Q.** Which “activation” value does the source give for `Cn1cc[nH]c1=S` here?
**A.** Its value is 10.9% (inactive).

**Q.** For `CCC1(c2ccccc2)C(=O)NCNC1=O`, which Potency is on record?
**A.** The Potency was “inactive”.

**Q.** For `O=C1CN(/N=C/c2ccc([N+](=O)[O-])o2)C(=O)N1`, which Potency is on record?
**A.** Its Potency is 17.2 µM (active) and 26.6 µM (active).

**Q.** Which Potency does the source give for `O=C(O)c1cccnc1` here?
**A.** The Potency was “inactive”.

**Q.** With `CC1(C)[C@@H]2CC[C@@]1(C)C(=O)C2` as the molecule, how does the Potency read?
**A.** Its Potency is “inactive”.

**Q.** Which Potency does the source give for `O=C(O)/C=C\C(=O)O` here?
**A.** Its Potency is “inactive”.
